Reference: the supplement of paper PMC4022240
± gives the standard deviation.

Assays:
Experiment in all cases: peptide microarray binding signal (635 nm), min-max normalized on array (fraction of array maximum); higher = stronger binding
[1] = biological target: T1, HaloTag-ATRX ADD domain (163-292)
T1 chain: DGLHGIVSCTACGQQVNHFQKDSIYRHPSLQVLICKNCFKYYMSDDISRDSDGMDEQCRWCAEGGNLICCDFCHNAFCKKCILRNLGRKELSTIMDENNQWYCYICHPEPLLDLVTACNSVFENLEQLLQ
Method in brief: (§1)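 For each library, binding signal was taken as the triplicate-spot mean intensity and then min-max scaled. Spots of histone 13-mer peptide–cellulose conjugates on nitrocellulose, printed in triplicate with a Cy3 tracer, were probed for 1 h at 4°C with either biotin-labelled HaloTag reader fusions (10 nM to 1 μM) and streptavidin-Alexa Fluor 647 or rabbit histone antibodies (1:10,000 to 1:2,000) and anti-rabbit Alexa 647. Readout at 635 nm came from an Axon GenePix 4000B.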

[2] = biological target: HaloTag-ING2 PHD (mouse Ing2 200-280)
Method in brief: as §1

[3] = biological target: anti-H3K4me3 antibody ab8580
Method in brief: as §1

[4] = biological target: anti-H3K9me3 antibody ab8898
Method in brief: as §1

[5] = peptide region: H4 38-50, peptide modifications: H4K44me2, binder concentration: 1:2,000 dilution
[6] = peptide region: H4 38-50, peptide modifications: H4K44me2, binder concentration: 1:10,000 dilution
[7] = peptide region: H4 38-50, peptide modifications: H4K44me3 H4R45me2s, binder concentration: 1:2,000 dilution
[8] = peptide region: H4 38-50, peptide modifications: H4K44me3 H4R45me2s, binder concentration: 1:10,000 dilution
[9] = peptide region: H4 38-50, peptide modifications: H4K44me1 H4R45me2s, binder concentration: 1:2,000 dilution
[10] = peptide region: H4 38-50, peptide modifications: H4K44me1 H4R45me2s, binder concentration: 1:10,000 dilution
[11] = peptide region: H4 38-50, peptide modifications: H4K44me3 H4R45cit, binder concentration: 1:2,000 dilution
[12] = peptide region: H4 38-50, peptide modifications: H4K44me3 H4R45cit, binder concentration: 1:10,000 dilution
[13] = peptide region: H4 53-65, binder concentration: 1:2,000 dilution
[14] = peptide region: H4 53-65, binder concentration: 1:10,000 dilution

ARRGGVKRISGLI [H4 38-50 A R R G G V Kme2 R I S G L I]
peptide microarray binding signal ([1]; peptide region: H4 38-50, peptide modifications: H4K44me2, binder concentration: 50 nM): 0.0141 ± 0.0019 | peptide microarray binding signal ([1]; peptide region: H4 38-50, peptide modifications: H4K44me2, binder concentration: 500 nM): 0.0244 ± 0.00095 | peptide microarray binding signal ([2]; peptide region: H4 38-50, peptide modifications: H4K44me2, binder concentration: 10 nM): 0.0118 ± 0.00032 | peptide microarray binding signal ([2]; peptide region: H4 38-50, peptide modifications: H4K44me2, binder concentration: 100 nM): 0.0304 ± 0.0032 | peptide microarray binding signal [3, 5]: 0.00204 ± 0.00018 | peptide microarray binding signal [3, 6]: 0.00359 ± 0.00012 | peptide microarray binding signal [4, 5]: 0.00169 ± 3e-05 | peptide microarray binding signal [4, 6]: 0.00231 ± 5.5e-05

ARRGGVKRISGLI [H4 38-50 A R R G G V Kme3 Rme2s I S G L I]
peptide microarray binding signal ([1]; peptide region: H4 38-50, peptide modifications: H4K44me3 H4R45me2s, binder concentration: 50 nM): 0.00533 ± 8.8e-05 | peptide microarray binding signal ([1]; peptide region: H4 38-50, peptide modifications: H4K44me3 H4R45me2s, binder concentration: 500 nM): 0.0131 ± 0.0006 | peptide microarray binding signal ([2]; peptide region: H4 38-50, peptide modifications: H4K44me3 H4R45me2s, binder concentration: 10 nM): 0.0355 ± 0.0027 | peptide microarray binding signal ([2]; peptide region: H4 38-50, peptide modifications: H4K44me3 H4R45me2s, binder concentration: 100 nM): 0.0541 ± 0.0061 | peptide microarray binding signal [3, 7]: 0.0265 ± 0.0032 | peptide microarray binding signal [3, 8]: 0.0193 ± 0.0017 | peptide microarray binding signal [4, 7]: 0.0291 ± 0.0028 | peptide microarray binding signal [4, 8]: 0.0206 ± 0.0014

ARRGGVKRISGLI [H4 38-50 A R R G G V Kme Rme2s I S G L I]
peptide microarray binding signal ([1]; peptide region: H4 38-50, peptide modifications: H4K44me1 H4R45me2s, binder concentration: 50 nM): 0.006019 ± 2.1e-05 | peptide microarray binding signal ([1]; peptide region: H4 38-50, peptide modifications: H4K44me1 H4R45me2s, binder concentration: 500 nM): 0.00619 ± 0.00016 | peptide microarray binding signal ([2]; peptide region: H4 38-50, peptide modifications: H4K44me1 H4R45me2s, binder concentration: 10 nM): 0.0119 ± 0.00057 | peptide microarray binding signal ([2]; peptide region: H4 38-50, peptide modifications: H4K44me1 H4R45me2s, binder concentration: 100 nM): 0.0102 ± 0.0013 | peptide microarray binding signal [3, 9]: 0.00185 ± 0.00022 | peptide microarray binding signal [3, 10]: 0.00451 ± 0.00035 | peptide microarray binding signal [4, 9]: 0.00219 ± 0.00017 | peptide microarray binding signal [4, 10]: 0.0034 ± 0.00013

ARRGGVKRISGLI [H4 38-50 A R R G G V Kme3 Rcit I S G L I]
peptide microarray binding signal ([1]; peptide region: H4 38-50, peptide modifications: H4K44me3 H4R45cit, binder concentration: 50 nM): 0.0125 ± 0.00042 | peptide microarray binding signal ([1]; peptide region: H4 38-50, peptide modifications: H4K44me3 H4R45cit, binder concentration: 500 nM): 0.0116 ± 0.0018 | peptide microarray binding signal ([2]; peptide region: H4 38-50, peptide modifications: H4K44me3 H4R45cit, binder concentration: 10 nM): 0.00836 ± 0.00091 | peptide microarray binding signal ([2]; peptide region: H4 38-50, peptide modifications: H4K44me3 H4R45cit, binder concentration: 100 nM): 0.00588 ± 0.0012 | peptide microarray binding signal [3, 11]: 0.00387 ± 0.00082 | peptide microarray binding signal [3, 12]: 0.00502 ± 0.00084 | peptide microarray binding signal [4, 11]: 0.00444 ± 0.00077 | peptide microarray binding signal [4, 12]: 0.00467 ± 0.00024

ETRGVLKVFLENV [H4 53-65 E T R G V L K V F L E N V]
peptide microarray binding signal ([1]; peptide region: H4 53-65, binder concentration: 50 nM): 0.00282 ± 3.2e-05 | peptide microarray binding signal ([1]; peptide region: H4 53-65, binder concentration: 500 nM): 0.003334 ± 2.5e-05 | peptide microarray binding signal ([2]; peptide region: H4 53-65, binder concentration: 10 nM): 0.00639 ± 0.00028 | peptide microarray binding signal ([2]; peptide region: H4 53-65, binder concentration: 100 nM): 0.00461 ± 7.6e-05 | peptide microarray binding signal [3, 13]: 0.00121 ± 3.5e-05 | peptide microarray binding signal [3, 14]: 0.00188 ± 3.5e-05 | peptide microarray binding signal [4, 13]: 0.00068 ± 1e-05 | peptide microarray binding signal [4, 14]: 0.001211 ± 1.2e-05
